The values below come from PubChem BioAssay AID1347416 (National Center for Advancing Translational Sciences (NCATS), 2020).

About 1,600 (39%) of roughly 4,100 compounds were called active. Roughly 25% stayed inconclusive and do not appear here. Some of the results follow. Unmarked numbers belong to inactive results. The call rests on the fitted dose curve; in most records, active means well fitted inhibition curve with a large enough effect; inconclusive means small, poorly fitted or top-dose-only effect; inactive means no such curve, though single readings can be large or run the other way.
On the % scale 0 is the no-effect control and ±100 the full control effect; potency means the concentration at half of the fitted maximal effect.

This assay is described as follows: qHTS Validation assay for Inhibitors of Plasmodium falciparum Dd2 growth in vitro. Further: nearly all actives have a fitted effect of over 70% in size. To be noted: P. falciparum Dd2 in RBCs, SYBR Green growth, 72 h; series mostly up to 28.7 µM; activity change, negative = inhibition: at the top concentration. In a few lines: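 P. falciparum Dd2-infected red blood cells (2.5% hematocrit, 0.3% parasitemia) grown 72 h at 37 °C under 5% O2 with compounds in a titration, 29 uM to 0.5 nM final. Growth read as SYBR Green-1 fluorescence after ~16 h lysis; artesunate 300 nM as positive control.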
For orientation: Quantitative high-throughput screening tests each substance at several concentrations.
For `COc1ccc2nc3cc(Cl)ccc3c(Nc3cc(C(C)C)c(O)cc3C)c2c1`, the Potency is 266 nM (active). Consider `Cc1sc2ncnc(SC(C)C(=O)N3c4ccccc4Sc4ccccc43)c2c1C` (stereo not given), for which the “activity change, negative = inhibition” value was -2.6%. With `COc1ccc(C(=O)NC2(C(F)(F)F)C(=O)NC(C)=C2C#N)cc1` (stereo not given), the “activity change, negative = inhibition” value is 25%. For the compound `CN(C)c1cc[n+](CC(=O)c2ccc(Br)cc2)cc1`, the Potency was 7500 nM (active).

With `CCN(CC)CCOC(=O)c1ccc(NC(=O)c2cc3c(=O)n(CC)c4ccccc4c3s2)cc1`, the Potency was 2660 nM (active). Regarding `COc1ccc(-c2nc3c(c(SCc4ccc(Br)cc4)n2)Cc2c(CO)cnc(C)c2O3)cc1`, the Potency was 66.8 nM (active). For the compound `CC(C)c1ccc(CN2CC(CNc3cccnc3)C3(C2)CN(c2ccccc2)C3)cc1` (stereo not given), the Potency was 4850 nM (active). `COCC(=O)NC1CCC12CCN(C(=O)c1ccc(C)nc1)CC2` (stereo not given): the “activity change, negative = inhibition” value is 23.4%. Take `CN(C)c1ccc(C(=O)N[C@H]2CO[C@H]3[C@@H]2OC[C@@H]3n2cc(COc3ccccc3)nn2)cc1`: the “activity change, negative = inhibition” value was 48%. Still for that read-out and setting: next, `COc1cccc(CNC(=O)[C@@H]2C[C@@H](O)CN2C2CCN(C(=O)c3ccc(OC)c(F)c3)CC2)c1`: 0.134%; `CN(C)c1cccc(C(=O)N2CCC(c3n[nH]c(=O)n3-c3ccccc3)CC2)c1`: -10.6%. Turning to `CCCCn1cc(S(=O)(=O)c2ccc(Cl)cc2)c(=O)c2cc(F)c(N3CCCCC3)cc21`, the Potency is 15000 nM (active).

With `O=C1NC(=S)S/C1=C\C=C\c1ccc([N+](=O)[O-])o1`, the Potency was 5310 nM (active). For the compound `O=C(NCCN1CCCC1)C1CN(S(=O)(=O)c2cccs2)CC12CCCCC2` (stereo not given), the Potency was 13300 nM (active). For the compound `CCn1cnnc1CC1CCN(C(=O)C2CC2)CC1`, the “activity change, negative = inhibition” value is 15.8%. Turning to `COc1ccc(N2Cc3c(ncnc3N3CCN(Cc4ccccc4)CC3)N(C)CC2=O)cc1`, the “activity change, negative = inhibition” value is 1.48%. Turning to `COc1ccc(CC(=O)NCc2cc(C)cc3c(C)c(C)[nH]c23)c(OC)c1`, the Potency is 8410 nM (active). On to `Cc1ncoc1C(=O)N1CCCCCC1c1nnc(-c2ccccc2)o1` (stereo not given), for which the “activity change, negative = inhibition” value was -8.53%. With `Oc1ccccc1-c1cc(-c2cccnc2)c2cncn2c1`, the Potency is 1720 nM (active). The same measure, in the same setting: next, `Oc1ccccc1-c1cc(C2=CCOCC2)c2cncn2c1`: 9680 nM (active). For `Cc1oc2ccc(O)c(CN3CCCCCC3)c2c1C(=O)Nc1cccc(Cl)c1C`, the Potency was 842 nM (active). Turning to `COc1cc2ccccc2cc1C(=O)N1CCCC(C(F)(F)F)C1` (stereo not given), the Potency is 5310 nM (active). Regarding `CC(C)CCN1CCC(N2CCN(S(=O)(=O)c3ccc4c(c3)CCCC4)CC2)C1=O` (stereo not given), the Potency was 9440 nM (active).

Regarding `COc1ccc(-c2c(C)nn3c(N)c(C#N)cnc23)cc1OC`, the Potency is 1680 nM (active). Turning to `COc1cc(NC(=O)Cn2ncc3c(=O)oc4ccccc4c32)cc(OC)c1OC`, the Potency was 2660 nM (active). Still for that read-out and setting: under `Cc1ccc2oc(=O)c3cnn(CC(=O)Nc4cccc(C(F)(F)F)c4)c3c2c1` stands 2660 nM (active).

Take `CCOC(=O)c1cc(C)n(CC2CCC(C(=O)Nc3cccc(Cl)c3)CC2)c1C` (stereo not given): the Potency was 8410 nM (active).

`Cc1noc(C2CC3(CCN(C(=O)c4cccn4C)CC3)CN2C)n1` (stereo not given): the “activity change, negative = inhibition” value was 4.95%. Turning to `COc1ccc(NC(=O)c2c(C)oc3ccc(O)c(CN4CCN(Cc5ccccc5)CC4)c23)cc1`, the Potency was 2660 nM (active). As to `O=C(O)c1ccc(N/N=C/c2cn(-c3ccccc3)nc2-c2cccs2)cc1`, the Potency was 2660 nM (active). Same read-out and setting: next, `NS(=O)(=O)c1ccc(N/N=C/c2cn(-c3ccccc3)nc2-c2cccs2)cc1`: 335 nM (active).

For the compound `CC(=O)Nc1cc[n+](C(C)C(=O)c2ccc(Br)cc2)cc1` (stereo not given), the “activity change, negative = inhibition” value is -23.1%. On the same count and under the same terms, next, `Cc1cccc(NC(=O)Cn2nc3n(c2=O)CCCC3)c1C`: 14.3%.

For the compound `Cc1cccc(CNC(=O)c2cc3c(N4CCSCC4)nc(C)cn3n2)c1`, the “activity change, negative = inhibition” value was -2.01%. Turning to `c1ccc2c(NCCc3c[nH]c4ccccc34)c3ccccc3nc2c1`, the Potency is 1880 nM (active). Same read-out and setting: under `CN(C)CCCNc1c2ccccc2nc2ccccc12` stands 4220 nM (active). For the compound `COc1cc2ccccc2cc1C(=O)N1CC(C)CC(C)C1` (stereo not given), the Potency was 2370 nM (active).

As to `Cc1nc(C)c(C(=O)N2CC(Oc3ccc(-c4noc(-c5ccccc5)n4)cc3)C2)s1`, the “activity change, negative = inhibition” value is -25.7%. As for `COc1cccc(NC(=O)CSc2nc(=O)[nH]c3c2CCCC3)c1`, the “activity change, negative = inhibition” value is -1.41%. Turning to `O=C(Nc1cc(Cl)ccc1O)c1cc2nc(-c3ccc4c(c3)OCO4)cc(C(F)(F)F)n2n1`, the Potency is 2660 nM (active). Take `CC1CC(C)CN(C(=O)c2ccc3ccccc3c2)C1` (stereo not given): the Potency was 2370 nM (active). As for `CC1CCCN(Cc2c(O)ccc3c(=O)c(Oc4ccccc4Cl)c(C(F)(F)F)oc23)C1` (stereo not given), the Potency is 2110 nM (active). Consider `CCc1ccc(NC(=O)C2CCN(C(=O)c3nnn4cc(C)[nH]c(=O)c34)CC2)cc1`, for which the “activity change, negative = inhibition” value was 30.5%. Regarding `O=C(NCCc1c[nH]c2ccccc12)c1cncc(Br)c1`, the “activity change, negative = inhibition” value is 7.82%. With `Cc1oc2ccc(O)c(CN3CCN(Cc4ccccc4)CC3)c2c1C(=O)Nc1cccc(Cl)c1C`, the Potency was 596 nM (active). As to `COCC(C)n1c(C)cc(C(=O)CSc2nnc(Nc3ccccc3F)s2)c1C` (stereo not given), the Potency is 2990 nM (active).

For the compound `Cc1oc2c(CN3CCCCC3)c(O)ccc2c(=O)c1-c1ccc(Cl)cc1`, the Potency was 5310 nM (active). On the same count and under the same terms, next, `O=c1c(-c2ccc(Br)cc2)coc2c(CN3CCCCC3)c(O)ccc12`: 2110 nM (active); `CC1CCCN(Cc2c(O)ccc3c(=O)c(-c4ccccc4Cl)c(C(F)(F)F)oc23)C1` (stereo not given): 842 nM (active); `CC1CCCN(Cc2c(O)ccc3c(=O)c(-c4ccc(Cl)cc4)coc23)C1` (stereo not given): 1880 nM (active). For the compound `COc1ccc(CNC(=O)CCc2c(C)nn(-c3ccc(N4CCOCC4)nn3)c2C)cc1`, the “activity change, negative = inhibition” value was 24.5%. With `S=C(NCc1ccccc1)Nc1ccncc1`, the “activity change, negative = inhibition” value was 12.2%. As for `CN(C)[C@H]1CCCCN(C(=O)CCc2ccc(-c3ccc(Cl)cc3)[nH]2)C1`, the “activity change, negative = inhibition” value was -7.6%.

In the case of `OC(Cc1ccncc1)(c1ccccc1)c1ccccc1`, the “activity change, negative = inhibition” value was -3.46%. Turning to `Cc1cc(C[C@@H]2COC[C@@H]2NC(=O)CCc2ccc(=O)[nH]n2)on1`, the “activity change, negative = inhibition” value was 50.1%.

Turning to `O=C(c1cc(F)ccc1F)N1CC(c2nnc(-c3ccncc3)o2)C2(CCOCC2)C1` (stereo not given), the “activity change, negative = inhibition” value was 59.8%. Regarding `COc1ccc(C(=O)Nc2ccc(-c3nc4ncccc4o3)cc2)cc1`, the “activity change, negative = inhibition” value is -23.5%. The same measure, in the same setting: under `Cc1ccc(Cc2nc3ccccc3nc2SCC(=O)N2CCN(c3ccccc3)CC2)cc1` stands 20.1%.

With `CNC(=O)c1[nH]nc2c1CCc1cc(OC)ccc1-2`, the “activity change, negative = inhibition” value is -19.9%.

`CC(C)(C)C(=O)NC(=S)Nc1ccccc1N1CCCC1`: the “activity change, negative = inhibition” value was -6.71%. The same measure, in the same setting: under `O=C1NCCCCCN(C(=O)c2ccsc2)[C@@H]2C[C@@H](C(=O)N3CCc4ccccc4C3)C[C@H]12` stands -27.2%; under `COCCN1CC2(CCCN(Cc3cc(C(C)(C)C)n[nH]3)C2)CCC1=O` (stereo not given), 0%. On the same count and under the same terms, next, `COc1ccc(N2C(N)=NC(N)=NC2(C)C)cc1`: 10.9%. Take `CC1=C(C(=O)Nc2ccccc2)C(c2cc(Br)ccc2F)n2ncc(C(=O)Nc3ccccc3)c2N1` (stereo not given): the Potency is 1680 nM (active). In the case of `Cc1cc(C)c2nc(N3CCC(C(=O)N4CCCC4)CC3)sc2c1`, the “activity change, negative = inhibition” value is 15.7%. As to `CCNc1nc(NC(C)(C)C)nc(N2CCCC2)n1`, the Potency was 2370 nM (active). Same read-out and setting: next, `CCOC(=O)c1c(NC(=O)C[n+]2ccc(N(C)C)cc2)sc(C)c1C`: 1330 nM (active). For `CCc1cc2c(=O)c(-c3cnn(-c4ccccc4)c3)c(C)oc2c(CN2CCCCC2)c1O`, the Potency was 1330 nM (active).

Turning to `Cn1cc(C(NS(=O)(=O)c2cccc3c2OCCO3)C2CC(O)C2)cn1` (stereo not given), the “activity change, negative = inhibition” value was 14.4%.

For the compound `CCn1nc(C)c(-c2cc(C(=O)N3CCc4nc5cc(-c6ccccc6)[nH]n5c(=O)c4C3)no2)c1C`, the “activity change, negative = inhibition” value was -11.4%. Take `COc1ccc(NC(=O)CCn2ccn3nc4c(c3c2=O)CCCC4)cc1OC`: the “activity change, negative = inhibition” value is 13.3%. On the same count and under the same terms, next, `CCOc1ccccc1NC(=O)Cn1c(-c2ccccc2)nc(C)cc1=O`: -19.7%. Consider `CC1CCCN(Cc2c(O)ccc3c(=O)c(-c4ccc(Cl)cc4)c(C(F)(F)F)oc23)C1` (stereo not given), for which the Potency was 842 nM (active). Same read-out and setting: next, `CC1CCN(Cc2c(O)ccc3c(=O)c(Oc4ccccc4Cl)c(C(F)(F)F)oc23)CC1`: 1330 nM (active); `CCN1CCN(Cc2c(O)ccc3c(=O)c(Oc4ccccc4Cl)c(C(F)(F)F)oc23)CC1`: 596 nM (active). Consider `C1CCC(CNc2c3c(nc4nnnn24)CCCC3)CC1`, for which the Potency was 13300 nM (active).

Take `Cc1ccc(-c2[nH]n3c(=O)c4c(nc3c2C)CCCC4)cc1`: the Potency was 2990 nM (active). Take `COc1cc(SC)ccc1C(=O)Nc1nc2ccccc2[nH]1`: the “activity change, negative = inhibition” value is -19.7%. The same measure, in the same setting: next, `COc1nc2ccccc2nc1CCC(=O)N[C@H]1COC[C@H]1Cc1cc(C)no1`: 41.7%. Turning to `Cc1cc(Nc2nc3ccccc3nc2Cl)n(-c2ccccc2C)n1`, the Potency was 842 nM (active).

As to `CCCCNC(=O)c1onc(CSc2nc3ccccc3[nH]2)c1C(=O)NCCCC`, the Potency was 5310 nM (active). Consider `Cn1c(=S)[nH]c2sc3c(c2c1=O)CCC(C(C)(C)C)C3` (stereo not given), for which the Potency was 5310 nM (active).

On to `CC(=O)c1ccc(NC(=O)c2noc3c2CCC3)cc1`, for which the “activity change, negative = inhibition” value is -5.84%. As to `COc1cc(C(=O)NC2CCN(c3cc(-c4ccccc4)[nH]n3)CC2)cc(OC)c1OC`, the Potency was 5960 nM (active).

Take `Cc1ccc(NC(=O)N2CCC(N3C(=O)C4(CCCCC4)C3c3ccncc3)CC2)cc1C` (stereo not given): the Potency is 7500 nM (active). `Cc1ccc(S(=O)(=O)Nc2ccc(-c3cn4ccc(C)cc4n3)cc2)cc1`: the Potency is 6680 nM (active). For `Oc1ccccc1CN1CC(CNc2cccnc2)C2(C1)CN(c1ccccc1)C2` (stereo not given), the Potency was 10900 nM (active). Take `Clc1cnccc1CN1CC(CNc2ccccc2)C2(C1)CN(c1ccccc1)C2` (stereo not given): the Potency is 13700 nM (active).

In the case of `COc1ccc(C(=O)N2CCc3ccc(C(=O)NCc4ccccn4)cc32)cc1`, the “activity change, negative = inhibition” value is -8.95%. On the same count and under the same terms, under `Cc1cccc(Cn2nnc3c2C(=O)c2ccccc2C3=O)c1` stands -9.79%; under `CC1CCCCN1c1ccc(N)cc1C(N)=O` (stereo not given), 20.7%. For `CC(C)CNc1nnnc2c1sc1nc(N3CCOCC3)c3c(c12)CCCC3`, the Potency was 15000 nM (active). For the compound `O=C(NCc1ccc(F)cc1)C1(CCO)CC12CCOCC2` (stereo not given), the “activity change, negative = inhibition” value was 10.9%.

In the case of `CN(C)C(=O)N1CCCC(C(=O)NCc2nc(C3CCCCC3)no2)C1` (stereo not given), the “activity change, negative = inhibition” value is 36.9%.

In the case of `CC1=C(C(=O)Nc2ccc(C)cc2C)C(c2cc(Br)ccc2F)n2ncc(C(=O)Nc3ccc(C)cc3)c2N1` (stereo not given), the Potency was 1500 nM (active).
